Measurements taken from PubChem BioAssay (EPA / NIEHS).
Inconclusive results are not listed. Active and inactive are the calls of the source. The calls were made as follows, unless noted: active = hit-call score of the fitted dose curve at least 0.9, where 1 is the maximum; inconclusive = response in the unintended direction; inactive = score below 0.9.

Tests used:
[1] = biological target: guinea pig Sigma Receptor, Non-selective Binding, SIGMAR1 (gene 100135589) (UniProt Q60492); test: NVS_OR_gSIGMA_NonSelective: NovaScreen (NVS) Nuclear Receptor Binding Assay for guinea pig Sigma Receptor, Non-selective Binding (AID 2283367)
In short: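 Guinea pig brain membranes, cell-free radioligand binding; read 1 h after dosing by filter-based scintillation counting. Loss of signal vs DMSO baseline taken as displacement. Primary screen single concentration 25 uM in duplicate; actives retested in concentration series.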

[2] = biological target: Estrogen receptor (Homo sapiens) (UniProt P03372); test: OT_ERa_GFPERaERE_0480: Odyssey Thera (OT) 8-hour HeLa Transcription Induction Assay for Estrogen Receptor (AID 2283381; active = hit-call score of the fitted dose curve at least 0.9, where 1 is the maximum; inactive = score below 0.9)
In short: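 HeLa cells expressing GFP reporter under estrogen response element, imaged 8 h after dosing. GFP induction quantified by high-content fluorescence microscopy image analysis; gain of signal fitted versus DMSO.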

[3] = biological target: Estrogen receptor (Homo sapiens) (UniProt P03372); test: OT_ERa_GFPERaERE_0120: Odyssey Thera (OT) 2-hour HeLa Transcription Induction Assay for Estrogen Receptor (AID 2283382)
In short: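 HeLa cells were dosed for 2 h, then GFP reporter induction was quantified by fluorescence microscopy with high-content image analysis. Gain of signal fitted against DMSO baseline.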

[4] = biological target: Retinoic acid receptor RXR-alpha (Homo sapiens) (UniProt P19793); test: OT_NURR1_NURR1RXRa_0480: Odyssey Thera (OT) 8-hour HEK293T Protein Complementation Assay for Nurr1/retinoid X receptor (RXR) (AID 2283385)
In short: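 HEK293T cells expressing Nurr1 and RXRα fused to reporter fragments (protein-fragment complementation); fluorescence measured 8 h after dosing. Gain of signal fitted relative to DMSO.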

[5] = biological target: Peroxisome proliferator-activated receptor gamma (Homo sapiens) (UniProt P37231); test: OT_PPARg_PPARgSRC1_0480: Odyssey Thera (OT) 8-hour Protein-Complementation Assay for Peroxisome Proliferator-activated Receptor Gamma / SRC-1 Co-activator (AID 2283387);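 also: nuclear to cytoplasmic split Venus YFP fluorescence ratio reporting PPARg SRC-1 interaction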
In short: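 Read-out: 488 nm N/C fluorescence ratio from complemented Venus YFP fragments, ≥350 cells per image, gain-of-signal fitted against DMSO baseline. Fusions of PPARg/SRC-1 with IFP1/IFP2 expressed transiently in HEK293T; compounds applied 8 h.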

[6] = biological target: Glucocorticoid receptor (Homo sapiens) (UniProt P04150); test: NVS_NR_hGR: NovaScreen (NVS) Nuclear Receptor Binding Assay for human Glucocorticoid Receptor (GR) (AID 2283363)
In short: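 Cell-free radioligand binding with extracted receptor protein, read by filter-based scintillation counting 16 hours after dosing. Loss of specific signal versus DMSO baseline was scored. Primary screen ran in duplicate at 25 uM; actives were followed up in concentration series.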

[7] = biological target: Peroxisome proliferator-activated receptor gamma (Homo sapiens) (UniProt P37231); test: NVS_NR_hPPARg: NovaScreen (NVS) Nuclear Receptor Binding Assay for human Peroxisome Proliferator-activated Receptor gamma (PPARg) (AID 2283370)
In short: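 Fluorescence polarization measures competitive binding to extracted PPARg in a cell-free format. Reading is taken at 2 h; activity is signal loss relative to DMSO. Screening at 25 uM in duplicate preceded confirmatory dose series.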

[8] = biological target: human Norepinephrine Transporter (NET), SLC6A2 (gene 6530) (UniProt P23975); test: NVS_TR_hNET: NovaScreen (NVS) Transporter Assay for human Norepinephrine Transporter (NET) (AID 2283377);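 also: cell-free membrane protein extracted from CHO cells expressing human NET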
In short: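 Radioligand binding to human NET in cell-free CHO-derived protein preparations, read by filter-based scintillation counting 1 hour after dosing. Loss of signal versus DMSO baseline indicated displacement; primary screening in duplicate at 25 uM, actives then titrated.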

[9] = test system: rat Norepinephrine Transporter (NET), gene 83511; test: NVS_TR_rNET: NovaScreen (NVS) Transporter Assay for rat Norepinephrine Transporter (NET) (AID 2283373)
In short: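 Rat forebrain membranes; radioligand binding measured by filter-based scintillation counting 1 hour after dosing. Loss of specific binding versus DMSO baseline scored; primary screen in duplicate at 25 uM, actives followed up in concentration series.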

[10] = biological target: Bile acid receptor (Homo sapiens) (UniProt Q96RI1); test: OT_FXR_FXRSRC1_0480: Odyssey Thera (OT) 8-hour HEK293T Protein-Complementation Assay for Farnesoid X receptor/SRC-1 Co-activator (AID 2283383)
In short: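 HEK293T protein-fragment complementation assay: FXR and SRC-1 coactivator are fused to reporter fragments, and their interaction restores a fluorescent reporter. Readout was taken 8 h after dosing, with gain of signal fit relative to DMSO.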

[11] = biological target: Bile acid receptor (Homo sapiens) (UniProt Q96RI1); test: OT_FXR_FXRSRC1_1440: Odyssey Thera (OT) 24-hour HEK293T Protein-Complementation Assay for Farnesoid X receptor/SRC-1 Co-activator (AID 2283384)
In short: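 HEK293T cells, 24 h after chemical dosing. FXR–SRC-1 coactivator interaction read as fluorescence from protein-fragment complementation of a split reporter. Gain of signal fitted against DMSO baseline.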

[12] = biological target: Retinoic acid receptor RXR-alpha (Homo sapiens) (UniProt P19793); test: OT_NURR1_NURR1RXRa_1440: Odyssey Thera (OT) 24-hour HEK293T Protein Complementation Assay for Nurr1/retinoid X receptor (RXR) (AID 2283386)
In short: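 HEK293T protein-fragment complementation of Nurr1 and RXRα fused to reporter fragments; compounds 24 h. Fluorescence gain from reconstituted reporter fitted versus DMSO.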

[13] = test system: guinea pig Dopamine Transporter (DAT), gene 100714898; test: NVS_TR_gDAT: NovaScreen (NVS) Transporter Assay for guinea pig Dopamine Transporter (DAT) (AID 2283369);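 also: active compounds lower bound radioligand signal relative to DMSO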
In short: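 Test chemicals were incubated 2 h with guinea pig striatal membranes and a radioligand; bound label was separated by filtration and counted. Screening ran at 25 uM, followed by concentration-response testing to a 50 uM maximum.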

[14] = biological target: mouse Estrogen Receptor alpha (Era), Esr1 (gene 13982) (UniProt P19785); test: NVS_NR_mERa: NovaScreen (NVS) Nuclear Receptor Binding Assay for mouse Estrogen Receptor alpha (Era) (AID 2283378);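 also: hit means loss of bound radioligand signal relative to DMSO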
In short: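 Test chemicals competed against a specific radioligand for binding to cell-free mouse Era. Duplicate wells at 25 uM were read 18 hours later by filter-based radiodetection, with loss of signal against DMSO scored as activity.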

[15] = biological target: Agonist Androgen Response Element (ARE), AR (gene 367) (UniProt P10275); test: OT_AR_ARELUC_AG_1440: Odyssey Thera (OT) 24-hour CHO-K1 Luciferase Assay for Agonist Androgen Response Element (ARE) (AID 2283379)
In short: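 Seed CHO-K1 cells; dose compounds for 24 h; add D-luciferin plus ATP in PBS; read luminescence. Signal increase relative to vehicle defines agonist activity, with at least 3 replicate wells per sample.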

[16] = biological target: Estrogen receptor beta (Homo sapiens) (UniProt Q92731); test: OT_ER_ERbERb_1440: Odyssey Thera (OT) 24-hour HEK293T Protein-Complementation Assay for Estrogen Receptor-beta/-beta Homodimer (AID 2283380);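 also: fluorescence gain from ER beta LBD homodimer complementation read by laser scanning cytometry; scored as signal increase over DMSO baseline for both agonists and antagonists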
In short: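 HEK293T cells stably expressing human ER-beta LBD (aa 310-547) PCA homodimer pair, dosed 24 h; formaldehyde-fixed, Draq5-stained. Readout: increase in nuclear (agonist) or nuclear plus cytoplasmic (antagonist) fluorescence intensity versus DMSO, gain-of-signal fitting.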

[17] = biological target: rat Serotonin Transporter (SERT), Slc6a4 (gene 25553) (UniProt P31652); test: NVS_TR_rSERT: NovaScreen (NVS) Transporter Assay for rat Serotonin Transporter (SERT) (AID 2283375)
In short: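 Steps: rat forebrain membranes dosed with chemical (25 uM duplicate primary; concentration series for actives); 1 h incubation; labelled ligand bound, filtered, counted by scintillation. Activity scored as signal loss vs DMSO.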

[18] = biological target: human Adenosine Transporter (Adot), SLC29A1 (gene 2030) (UniProt Q99808); test: NVS_TR_hAdoT: NovaScreen (NVS) Transporter Assay for human Adenosine Transporter (Adot) (AID 2283368)
In short: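 U937-derived membranes, cell-free radioligand binding, filter scintillation 1 h after dosing. 25 uM duplicate screen; hits (e.g. 30% inhibition) run in concentration-response up to 50 uM; loss of signal versus DMSO.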

Measured: AC50

Chain of human Norepinephrine Transporter (NET), SLC6A2 (gene 6530) (P23975 whole entry, looked up): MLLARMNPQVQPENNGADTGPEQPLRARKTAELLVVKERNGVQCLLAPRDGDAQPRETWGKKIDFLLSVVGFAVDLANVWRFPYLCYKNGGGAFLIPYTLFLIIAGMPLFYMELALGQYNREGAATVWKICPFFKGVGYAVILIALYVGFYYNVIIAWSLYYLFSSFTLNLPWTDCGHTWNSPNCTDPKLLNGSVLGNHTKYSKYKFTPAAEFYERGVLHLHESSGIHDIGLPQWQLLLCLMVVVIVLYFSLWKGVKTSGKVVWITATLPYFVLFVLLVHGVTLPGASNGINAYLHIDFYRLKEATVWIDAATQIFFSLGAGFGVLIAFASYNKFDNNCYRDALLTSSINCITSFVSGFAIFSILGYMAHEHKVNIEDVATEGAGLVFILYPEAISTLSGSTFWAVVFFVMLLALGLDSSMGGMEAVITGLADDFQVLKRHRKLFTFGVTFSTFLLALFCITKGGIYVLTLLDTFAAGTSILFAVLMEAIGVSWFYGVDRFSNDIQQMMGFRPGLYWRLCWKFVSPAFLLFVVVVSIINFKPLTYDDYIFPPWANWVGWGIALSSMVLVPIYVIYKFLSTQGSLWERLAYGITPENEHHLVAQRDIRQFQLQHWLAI
Chain of Estrogen receptor (Homo sapiens) (P03372 whole entry, looked up): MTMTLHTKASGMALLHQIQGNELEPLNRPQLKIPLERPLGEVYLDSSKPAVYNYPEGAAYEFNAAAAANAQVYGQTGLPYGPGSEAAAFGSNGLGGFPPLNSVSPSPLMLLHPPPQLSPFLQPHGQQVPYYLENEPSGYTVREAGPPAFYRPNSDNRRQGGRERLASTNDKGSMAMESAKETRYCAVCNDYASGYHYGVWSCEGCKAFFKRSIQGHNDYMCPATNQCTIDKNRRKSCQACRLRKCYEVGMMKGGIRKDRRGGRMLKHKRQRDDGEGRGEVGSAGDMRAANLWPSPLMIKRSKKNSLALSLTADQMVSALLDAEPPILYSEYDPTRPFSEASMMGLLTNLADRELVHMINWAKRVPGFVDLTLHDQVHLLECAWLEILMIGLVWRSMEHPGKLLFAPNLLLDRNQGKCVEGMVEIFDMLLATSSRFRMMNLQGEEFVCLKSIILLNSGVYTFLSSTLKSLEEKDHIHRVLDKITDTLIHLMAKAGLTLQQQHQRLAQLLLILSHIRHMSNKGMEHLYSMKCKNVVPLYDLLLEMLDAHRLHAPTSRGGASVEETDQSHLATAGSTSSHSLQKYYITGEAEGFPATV
Chain of Peroxisome proliferator-activated receptor gamma (Homo sapiens) (P37231 whole entry, looked up, the tested form may be a part): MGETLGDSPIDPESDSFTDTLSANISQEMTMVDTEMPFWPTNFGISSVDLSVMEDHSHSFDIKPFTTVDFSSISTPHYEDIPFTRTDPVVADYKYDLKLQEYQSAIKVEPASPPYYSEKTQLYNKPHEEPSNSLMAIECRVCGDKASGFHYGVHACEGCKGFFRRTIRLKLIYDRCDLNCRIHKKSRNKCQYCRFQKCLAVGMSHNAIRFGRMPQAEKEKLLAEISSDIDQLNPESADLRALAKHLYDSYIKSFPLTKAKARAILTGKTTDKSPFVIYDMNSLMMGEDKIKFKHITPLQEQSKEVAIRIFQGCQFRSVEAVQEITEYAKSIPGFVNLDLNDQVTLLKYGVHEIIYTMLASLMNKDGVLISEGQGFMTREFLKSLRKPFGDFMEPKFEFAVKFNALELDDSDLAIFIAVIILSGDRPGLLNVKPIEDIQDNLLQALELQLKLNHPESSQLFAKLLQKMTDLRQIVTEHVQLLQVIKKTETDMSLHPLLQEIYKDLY
Chain of Retinoic acid receptor RXR-alpha (Homo sapiens) (P19793 whole entry, looked up, the tested form may be a part): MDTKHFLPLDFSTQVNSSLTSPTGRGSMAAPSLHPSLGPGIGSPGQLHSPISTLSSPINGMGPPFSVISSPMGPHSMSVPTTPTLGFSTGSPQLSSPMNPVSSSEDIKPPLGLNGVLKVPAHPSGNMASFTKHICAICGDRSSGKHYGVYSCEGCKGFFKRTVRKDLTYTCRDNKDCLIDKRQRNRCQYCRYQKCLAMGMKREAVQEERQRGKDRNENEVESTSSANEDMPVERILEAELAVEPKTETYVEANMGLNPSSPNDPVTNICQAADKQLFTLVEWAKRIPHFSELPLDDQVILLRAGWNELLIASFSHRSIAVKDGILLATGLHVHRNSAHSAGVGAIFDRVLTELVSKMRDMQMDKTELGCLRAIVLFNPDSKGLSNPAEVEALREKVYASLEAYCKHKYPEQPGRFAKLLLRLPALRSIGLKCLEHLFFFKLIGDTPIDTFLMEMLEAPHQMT
Chain of Estrogen receptor beta (Homo sapiens) (Q92731 whole entry, looked up, the tested form may be a part): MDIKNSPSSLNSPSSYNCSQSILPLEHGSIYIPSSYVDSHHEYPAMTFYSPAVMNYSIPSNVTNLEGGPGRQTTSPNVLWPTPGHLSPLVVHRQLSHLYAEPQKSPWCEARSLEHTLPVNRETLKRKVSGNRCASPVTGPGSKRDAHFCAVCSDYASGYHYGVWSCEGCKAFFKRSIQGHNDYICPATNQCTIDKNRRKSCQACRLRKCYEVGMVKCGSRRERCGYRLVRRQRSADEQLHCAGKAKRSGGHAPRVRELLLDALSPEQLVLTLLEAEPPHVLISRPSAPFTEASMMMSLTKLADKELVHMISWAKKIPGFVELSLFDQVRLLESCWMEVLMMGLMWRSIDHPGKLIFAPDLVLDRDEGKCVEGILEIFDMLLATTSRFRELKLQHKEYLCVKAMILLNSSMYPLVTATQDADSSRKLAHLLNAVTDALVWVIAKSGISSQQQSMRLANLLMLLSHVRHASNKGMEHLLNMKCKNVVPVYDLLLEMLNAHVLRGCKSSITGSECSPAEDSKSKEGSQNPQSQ
Chain of Bile acid receptor (Homo sapiens) (Q96RI1 whole entry, looked up, the tested form may be a part): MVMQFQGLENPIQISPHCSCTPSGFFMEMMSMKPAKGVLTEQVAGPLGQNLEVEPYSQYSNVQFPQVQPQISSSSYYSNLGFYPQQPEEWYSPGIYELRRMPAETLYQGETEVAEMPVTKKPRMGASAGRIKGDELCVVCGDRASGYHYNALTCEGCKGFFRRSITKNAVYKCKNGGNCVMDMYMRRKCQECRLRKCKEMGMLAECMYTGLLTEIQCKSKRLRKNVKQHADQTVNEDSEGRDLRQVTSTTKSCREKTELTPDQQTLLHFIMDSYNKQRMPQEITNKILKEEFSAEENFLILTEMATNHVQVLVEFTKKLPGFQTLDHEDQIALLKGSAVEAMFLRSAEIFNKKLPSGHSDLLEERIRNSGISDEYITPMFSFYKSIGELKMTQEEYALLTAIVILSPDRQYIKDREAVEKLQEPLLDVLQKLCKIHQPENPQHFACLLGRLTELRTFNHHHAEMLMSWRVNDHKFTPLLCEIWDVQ
Chain of rat Serotonin Transporter (SERT), Slc6a4 (gene 25553) (P31652 whole entry, looked up): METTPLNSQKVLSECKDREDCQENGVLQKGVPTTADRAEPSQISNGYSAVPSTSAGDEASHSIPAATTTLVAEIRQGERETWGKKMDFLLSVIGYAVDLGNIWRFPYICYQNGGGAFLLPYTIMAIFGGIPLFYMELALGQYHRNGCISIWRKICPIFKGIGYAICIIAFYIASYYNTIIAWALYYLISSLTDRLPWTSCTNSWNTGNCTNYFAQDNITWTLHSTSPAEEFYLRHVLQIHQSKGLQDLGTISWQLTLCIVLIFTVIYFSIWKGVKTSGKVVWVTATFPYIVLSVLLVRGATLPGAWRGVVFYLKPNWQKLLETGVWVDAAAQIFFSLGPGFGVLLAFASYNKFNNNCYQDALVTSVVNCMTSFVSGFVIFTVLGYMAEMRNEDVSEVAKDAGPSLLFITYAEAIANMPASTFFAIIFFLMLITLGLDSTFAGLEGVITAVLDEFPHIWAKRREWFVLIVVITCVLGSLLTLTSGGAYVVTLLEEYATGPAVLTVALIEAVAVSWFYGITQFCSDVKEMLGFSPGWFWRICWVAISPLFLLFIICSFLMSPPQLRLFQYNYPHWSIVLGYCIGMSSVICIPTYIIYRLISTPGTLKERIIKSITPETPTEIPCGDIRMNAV
Chain of mouse Estrogen Receptor alpha (Era), Esr1 (gene 13982) (P19785 whole entry, looked up): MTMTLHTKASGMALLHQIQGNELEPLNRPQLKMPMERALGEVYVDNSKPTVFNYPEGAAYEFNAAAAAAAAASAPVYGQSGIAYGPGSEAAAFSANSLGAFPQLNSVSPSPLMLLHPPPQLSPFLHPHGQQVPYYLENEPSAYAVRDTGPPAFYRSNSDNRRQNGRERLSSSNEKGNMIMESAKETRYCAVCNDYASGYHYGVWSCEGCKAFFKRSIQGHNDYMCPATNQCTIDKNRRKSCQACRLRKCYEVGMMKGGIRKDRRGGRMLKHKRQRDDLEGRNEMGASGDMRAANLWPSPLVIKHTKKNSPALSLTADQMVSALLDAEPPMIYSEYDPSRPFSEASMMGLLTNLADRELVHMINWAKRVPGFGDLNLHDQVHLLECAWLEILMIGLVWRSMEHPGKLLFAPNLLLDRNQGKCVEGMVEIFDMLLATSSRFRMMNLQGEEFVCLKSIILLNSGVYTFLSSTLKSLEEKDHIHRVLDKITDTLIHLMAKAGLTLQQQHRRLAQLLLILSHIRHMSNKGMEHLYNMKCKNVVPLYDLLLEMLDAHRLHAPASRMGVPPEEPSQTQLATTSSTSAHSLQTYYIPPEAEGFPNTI
Chain of guinea pig Sigma Receptor, Non-selective Binding, SIGMAR1 (gene 100135589) (Q60492 whole entry, looked up): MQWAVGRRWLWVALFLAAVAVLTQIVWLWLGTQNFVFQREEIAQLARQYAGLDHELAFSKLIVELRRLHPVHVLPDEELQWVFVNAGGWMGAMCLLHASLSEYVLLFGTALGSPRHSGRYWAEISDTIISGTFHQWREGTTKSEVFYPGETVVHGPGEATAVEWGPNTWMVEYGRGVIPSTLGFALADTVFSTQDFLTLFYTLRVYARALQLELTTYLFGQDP

Cc1nc(C)nc(N2C[C@@H](C)N(c3ccnc([C@@H](C)O)n3)[C@@H](C)C2)n1
inactive: [2] | [3] | [4] | [5]
active: [1] 3.21 µM

Nc1ccc2c(c1)C(=O)c1ccccc1C2=O
inactive: [6] | [7] | [8] | [2] | [3] | [5]

C=CCOC(=O)c1ccccc1C(=O)OCC=C
active: [7] 7.81 nM | [9] 25 µM | [3] 69.7 µM
inactive: [10] | [11] | [12] | [5]

Nc1ccc(S(=O)(=O)c2ccc(N)cc2)cc1
active: [13] 25 µM
inactive: [8] | [3] | [10] | [11] | [4] | [12] | [5]

COc1cc(C=O)ccc1O
inactive: [14] | [16] | [2] | [3] | [10] | [4] | [12] | [5]
active: [15] 50 µM

CNCc1cc(F)ccc1Oc1ccc(Cl)c(Cl)c1
active: [17] 3.46 nM | [2] 75.6 µM | [3] 70.5 µM
inactive: [16] | [5]

COC(=O)c1ccc(O)cc1
inactive: [14] | [16] | [2] | [3] | [12] | [5]

c1cc(-c2ccncc2)ccn1
inactive: [18] | [2] | [3] | [12] | [5]

Cc1c(C(=O)O)c(O)cc2c1C(=O)c1c(O)c([C@@H]3O[C@H](CO)[C@@H](O)[C@H](O)[C@H]3O)c(O)c(O)c1C2=O
inactive: [13] | [17] | [16] | [2] | [3] | [10] | [12] | [5]

CC1(C)CC(N=C=O)CC(C)(CN=C=O)C1 (configuration not stated)
inactive: [2] | [3] | [10] | [11] | [4] | [12] | [5]
active: [8] 9.14 µM
